Test results taken from ChEMBL document CHEMBL3988442, “University of Dundee, Small-Polar-MMV Screening Library” (2021).
The campaign covered roughly 48,000 compounds. About 13,000 (27%) showed an effect of 50% or more. Some of the results follow.

Test system: Wolbachia pipientis
Assay: Anti-Wolbachia Cell-Based Screen
Type: functional
Set-up: scale not given: in the data most compounds retested in dose-response had high values
Conditions: 5 µM

SMILES	Percent Effect [%]
O=C(c1cnccn1)N1CCCC2(CCCN2Cc2cccnc2)C1 (stereo not drawn)	8.648
COc1ccccc1-c1cc(NC(=O)CC2CCS(=O)(=O)C2)[nH]n1 (stereo not drawn)	2.425
Cn1ccc(CN2CCN(CC3CC3)CC2)cc1=O	107.4
O=C(c1cc2c(s1)CCCCC2)N1CCC(c2ncc[nH]2)CC1	88.07
COCCCN(Cc1ccncc1)c1cc(C)ncn1	0.1133
CC(=O)NCCN1CCC(c2cccs2)CC1	-11.86
Cc1ccc(-c2cc(CNC(=O)N3CCC(CO)CC3)on2)cc1	6.064
C[C@H](NC(=O)Cc1csc(-c2cccc(Cl)c2)n1)C(=O)O	100.7
CCS(=O)(=O)CCN1CCN(C(C)c2cccnc2)CC1 (stereo not drawn)	4.9
CN(C)CCN1CCOCC2(CCCN(C(=O)Cc3ccccc3)C2)C1.O=C(O)C(F)(F)F.O=C(O)C(F)(F)F (stereo not drawn)	-11.48
Cn1nc(C2CCCN(Cc3ccc(F)cc3F)C2)c2nccnc21 (stereo not drawn)	118.1
Cl.O=C(NCC(F)F)c1cnc(C2CCCN2)cn1 (stereo not drawn)	98.86
CNc1nc(N2CCC3(CCCNC3=O)C2)nc2c1CCC2 (stereo not drawn)	-0.1969
Cc1nc(C2CCCN2C(=O)c2cc3c(s2)CCCC3)no1 (stereo not drawn)	-3.152
O=c1[nH]cnc2c1CCN(S(=O)(=O)c1cccc(OC(F)(F)F)c1)C2	122.9
CC(CNS(C)(=O)=O)c1ccc(F)c(F)c1 (stereo not drawn)	0.4429
Cc1ccc(C)c(-n2nnnc2SCN2CCCCC2=O)c1	-6.055
CC(C)N(C)C(=O)C1=NOC2(CCN(C(=O)c3ccncc3)C2)C1 (stereo not drawn)	5.935
Cc1ccccc1CN1CCC(CNc2ncnc3c2CCNCC3)C1 (stereo not drawn)	119.4
O=C1CCC2(CCCN(C(=O)Cc3ccccn3)C2)N1 (stereo not drawn)	-49.82
O=C1CCNc2ccccc2CN1Cc1ccco1	99.7
CC(Oc1ccc(C(=O)NCCNS(C)(=O)=O)cn1)c1ccccc1 (stereo not drawn)	12.3
C1CC(CN2C[C@@H]3C[C@@H](c4nnc(C5CC5)o4)O[C@@H]3C2)CCO1	101.2

SMILES	Percent Effect [%]
CC(NC(=O)NCCCn1cccn1)c1cccnc1 (stereo not drawn)	14.81
COc1cccc(C(=O)N2CC[C@@H]3[C@H](CC2)N(C)CCS3(=O)=O)c1.O=C(O)C(F)(F)F	-1.721
NCc1cn(-c2ccccc2C(=O)NCc2ccccc2Cl)cn1	137.2
CCc1nnsc1C(=O)NC1CCN(CCOc2ccc(Br)cc2)CC1	-5.495
CN1C[C@@H]2COC[C@]2(C(=O)NCCc2cccs2)C1.O=C(O)C(F)(F)F	-4.441
CCc1ccc(CN(CC)Cc2ccc(S(=O)(=O)NC)cc2)cc1	-10.93
Cc1noc(C)c1CN1C(=O)[C@H]2CC[C@@H]1CN(Cc1cccc(O)c1)C2	-12.83
Cc1nccn1-c1cc(CNC(=O)COCC2CC2)ccn1	-10.58
Cc1cccc(C(=O)N2C[C@@H](OCc3cccnc3)[C@H]3OCCC[C@@H]32)n1.O=C(O)C(F)(F)F.O=C(O)C(F)(F)F	19.74
Cc1nc(C2CCNCC2)cc(N2CCCC(C(=O)NCCCO)C2)n1 (stereo not drawn)	12.53
O=C(O)C(F)(F)F.O=C(O)C(F)(F)F.c1cnc(N2CCC3(CCN(CC4CC4)CC3)CC2)nc1	-4.913
CC1c2ncc(Cn3cncn3)n2CCN1C(=O)c1cscn1 (stereo not drawn)	89.1
Cl.NCCCNS(=O)(=O)Cc1ccc(Br)cc1	-40.39
Cc1nc(CC(C)C)sc1C(=O)N1CCC1	-0.1519
CCCNC(=O)CSc1nnc2[nH]c(=O)c3c(n12)CCCC3	1.807
COCC(NC(=O)c1cc(NC(C)=O)ccc1Cl)c1ccccn1 (stereo not drawn)	-0.4749
CCCC(=O)N1CCN(c2cc(-n3cnc(C)c3C)nc(C)n2)CC1	-4.899
Cc1cc(CN(C)C(=O)c2ccc(C(F)(F)F)nc2)no1	4.429
NC(=O)c1cccc(CCNCc2cnc(C3CCC3)s2)c1	-3.682
CCc1c(C)nc2ccccc2c1N1CCC(O)CC1	26.44
CCc1nnsc1C(=O)N(C)Cc1ccc(C)o1	0.8104
Cc1cc(C(=O)NCCC2CCN(C)CC2)ccc1N(C)S(C)(=O)=O	-18.47
Cc1cccc(OC(C)C(=O)NCC2(N(C)C)CCCC2)c1 (stereo not drawn)	4.772

SMILES	Percent Effect [%]
CNS(=O)(=O)c1cccc(CNc2nccc(C(F)(F)F)n2)c1	-7.88
CO[C@@H]1CN(c2ccccc2)S(=O)(=O)[C@@]12CCN(C(C)=O)C2	94.97
c1ccc(C(CC2CN(Cc3c[nH]cn3)CCO2)c2ccccc2)cc1 (stereo not drawn)	106.4
Cn1ccnc1-c1cccc(NC(=O)NCCCO)c1	-3.437
CC(C)c1nnc2n1CCN(C(=O)c1cc3cc(F)ccc3[nH]1)C2	98.88
O=C(O)c1ccccc1-n1cc(CN2CCC(c3cc[nH]n3)C2)cn1 (stereo not drawn)	122.2
CCOc1ncccc1CNCc1c(C(C)C)nn(C)c1N(C)C	98.21
O=C1NCc2ccccc2CC12CCCN(Cc1ccsc1)C2 (stereo not drawn)	112.5
Cn1ccnc(Nc2ccc3c(c2)CCN3C(=O)c2ccoc2)c1=O	61.04
Cc1ccccc1-n1cnnc1SCC1CCCCO1 (stereo not drawn)	0.1895
COc1c(CNC2CCc3cc(Cl)ccc32)c(C)nn1C (stereo not drawn)	202
Cc1nonc1NC(=O)CCn1cc(Br)ccc1=O	-2.489
CC(C)NC(=O)c1ccc2c(c1)nc1n2CCN(C(C)C)C1	-1.576
Cc1cnn(C2CN(Cc3noc(C)n3)C2)c1	14.64
O=C(O)c1coc(COc2cccc3cnccc23)n1	-2.104
CCN1CCC2(CC1)CC(NC(=O)c1csnn1)c1ccccc1O2.O=C(O)C(F)(F)F (stereo not drawn)	-74.83
Clc1cc(Cl)cc(OCCN2CCC(n3cncn3)CC2)c1	103.8
CC(NC(=O)N1CCS(=O)(=O)CC1)c1ccc(F)cc1Cl (stereo not drawn)	-12.17
O=C(c1cc(-c2ccccc2)nc2onc(C3CC3)c12)N1CC[C@H](O)C1	-0.1163
O=C(CN1CC(c2nc(-c3ccco3)no2)C1)NCC1CCCO1.O=C(O)C(=O)O (stereo not drawn)	8.836
CC(=O)N1CCCC(c2ccc3sc(N)nc3n2)C1 (stereo not drawn)	125
CCOc1cc(C(=O)N(C)C)ccc1NC(=O)c1ccsc1	-5.987
Cc1cccc(CN2C[C@@H]3COC[C@]3(CNC(=O)C3CCC3)C2)c1.O=C(O)C(F)(F)F	92.72

SMILES	Percent Effect [%]
O=C1CCCN1C1CCCN(CCn2cc(Cl)cn2)C1 (stereo not drawn)	92.68
O=C(NCCNc1cnccn1)N1CCc2ccccc2C1	3.9
Cc1noc(C)c1CN1CC2(CCN(C(=O)c3ccc[nH]3)C2)CC1=O (stereo not drawn)	-7.535
Cc1nc(C2CCCN(C(=O)c3ccc(Cn4cccn4)o3)C2)no1 (stereo not drawn)	-2.072
COc1c(CNC2CCc3cc(F)ccc32)c(C(C)C)nn1C (stereo not drawn)	97.63
COCCn1ccnc1C1CCN(C(=O)c2cccc(COC)n2)CC1	-13.9
O=C(NCc1ccncc1)N(Cc1ccccc1F)C1CC1	1.311
Cc1cc(C)c(CN2CCCC23Cc2ccccc2CNC3=O)c(C)c1 (stereo not drawn)	111.5
Cc1nc(C)c(C(C)NC(=O)NCCNc2cccc(F)c2C#N)s1 (stereo not drawn)	-3.673
CCn1cnnc1C1CCN(C(=O)Cc2ccc(OC)c(F)c2)CC1	-0.6685
OC(CNCCn1cccn1)COc1ccc2ccccc2c1 (stereo not drawn)	-4.73
CC(NC1(CNC(=O)NC2CC2)CCOCC1)c1ccccc1 (stereo not drawn)	5.387
CN1CCO[C@@H]2CN(S(=O)(=O)c3ccccc3)CC[C@@H]2C1.O=C(O)C(F)(F)F	-5.775
CC(C)CC(=O)N1CCN(C(=O)N(C)C)CC2(CC(=O)N(C)C2)C1 (stereo not drawn)	-13.83
CCc1ncc(C(=O)N(C)CCc2nc3cc(OC)ccc3[nH]2)cn1	4.765
NC(=O)CN(CC1CCOC1)C1CC1 (stereo not drawn)	12.45
CS(=O)(=O)Cc1nc(C2CC2)nn1-c1ccccn1	-14.62
COC(=O)c1ccc(N2CCN(C(=O)CCCc3cn[nH]c3)CC2)cc1	-14.7
Cc1ncccc1O[C@H]1CCN(C(=O)Cc2cccs2)CC[C@@H]1O	6.577
O=C(Cn1ccc(=O)cc1)NCc1ccc2sccc2c1	-4.934
Cn1ccnc1CN1CCOCC(Cc2ccccn2)C1 (stereo not drawn)	-4.289
Cc1ncccc1NC(=O)[C@@H]1CCO[C@@H]2CCN(c3ccccc3)C[C@@H]21.O=C(O)C(F)(F)F.O=C(O)C(F)(F)F	108.5
NC(=O)CC1CCCCN1C(=O)Cc1cccc(Br)c1 (stereo not drawn)	-22.53

SMILES	Percent Effect [%]
CCN1C(=O)C(c2ccccc2)CC12CCN(c1ncccn1)CC2 (stereo not drawn)	-1.132
O=C1NC(c2ccccc2)=N[C@@]12CC[C@@H]1CN(CC3CCOCC3)C[C@@H]12	10.45
Cc1nc(O)c2nnn(C[C@H]3CCCN3C(=O)c3ccc(F)cc3)c2n1	99.59
CCC(=O)NCC(=O)Nc1ncc(I)cc1C	-1.135
CCC(C)C(=O)NCc1cccc(OCCN(C)C2CCOCC2)c1 (stereo not drawn)	6.512
Cc1nccn1-c1ccc(=O)n(CCNC(=O)c2ccncc2)n1	97.47
O=C(CCCOCc1ccccc1)N1CCCC1c1ccccn1 (stereo not drawn)	-5.136
N#Cc1ccc(CNC2CCN(CCc3ccncc3)CC2)cc1	-19.98
CN(C)[C@@H]1CCN(c2ncc(F)cn2)[C@H]1Cc1cccnc1.O=C(O)C(F)(F)F.O=C(O)C(F)(F)F	-4.235
O=C(NCCCN1CCN(c2ncccn2)CC1)NCC1CCOC1 (stereo not drawn)	1.135
CC(=O)N1CCC(c2nn(C)c3nccnc23)C1 (stereo not drawn)	104.2
CS(=O)(=O)NC1CCN(Cc2coc(-c3ccc(Cl)cc3)n2)CC1	11.26
CCC(C)(CC(=O)OC)NC(=O)c1cccc(F)c1F (stereo not drawn)	0.5787
Cc1nn(C)cc1-c1ccnc(N(C)Cc2ccoc2)n1	-63.97
O[C@@H]1C[C@@H](c2nc(-c3ccc(F)cc3)no2)N(C2CCOCC2)C1	-13.07
Cn1cnc(-c2nc(C(=O)NCCN3CCOCC3)c3ccccn23)c1	-34.35
Cc1nc(C2CCCN2CC(=O)Nc2c(C)n[nH]c2C)no1 (stereo not drawn)	89.73
CC(=O)NCCNC(=O)c1sc(-c2ccc(Cl)s2)nc1C	-4.935
CN(C)c1ncc(CNC(=O)Nc2ccc(C(F)(F)F)cc2)n1C	20.28
Cc1cnc(N2CC[C@@H](N3CCOCC3)[C@@H]2Cc2ccncc2)nc1.O=C(O)C(F)(F)F.O=C(O)C(F)(F)F	-9.199
OCCOc1cc(F)ccc1NCc1nc(-c2cccs2)no1	14.46
